A short description of experiment [1]: NCI Yeast Anticancer Drug Screen. Data for the rad50 strain (AID 155).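 Also: 0% = growth of vehicle-only cultures of the same strain.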 To be noted: S. cerevisiae rad50 strain growth inhibition; at 50.0 µM; stronger effect = higher value. Put shortly: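 Growth of the mutant yeast was measured after compound exposure and referenced to vehicle-treated cultures.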
A short description of experiment [2]: NCI Yeast Anticancer Drug Screen. Data for the mec2-1 strain (AID 157). To be noted: S. cerevisiae mec2-1 strain, at 50.0 µM, stronger effect = higher value. Put shortly:
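Readout is yeast growth inhibition, normalised to vehicle-treated controls, in the mec2-1 strain exposed to compound.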

A short description of experiment [3]: NCI Yeast Anticancer Drug Screen. Data for the sgs1 mgt1 strain (AID 161).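 Also: 0% = growth of cultures given vehicle only.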 To be noted: S. cerevisiae sgs1 mgt1 strain, at 50.0 µM, stronger effect = higher value. Put shortly:
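Growth of a repair-deficient yeast mutant was monitored after compound treatment and expressed as inhibition relative to vehicle-treated cultures.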

A short description of experiment [4]: NCI Yeast Anticancer Drug Screen. Data for the cln2 rad14 strain (AID 165).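 Also: 0% = growth equal to vehicle treated cultures.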 To be noted: S. cerevisiae cln2 rad14 strain, at 50.0 µM, stronger effect = higher value. Put shortly: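 Relative to vehicle controls, growth inhibition of compound-treated cln2 rad14 yeast was recorded.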
A short description of experiment [5]: NCI Yeast Anticancer Drug Screen. Data for the bub3 strain (AID 167). To be noted: S. cerevisiae bub3 mutant strain, at 50.0 µM, stronger effect = higher value. Put shortly:
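Whole-cell yeast assay. The mutant strain was incubated with compounds, and growth inhibition was determined by comparison with vehicle-treated cells.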

The nature of experiment [6]: NCI Yeast Anticancer Drug Screen. Data for the mlh1 rad18 strain (AID 175). To be noted: S. cerevisiae mlh1 rad18 strain growth inhibition; at 50.0 µM; stronger effect = higher value. Put shortly: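 Test agents were incubated with a yeast strain of defined genotype (DNA damage repair defect). Inhibition of growth was derived by comparison with vehicle-exposed cultures.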

Compounds without any hit were thinned out: in the full panel of roughly 79,000, 15% have a hit. Values without a mark were called inactive. The source made the active and inactive calls. Rule as the data show it: active = growth inhibition above about 70%; inactive = the rest.

With `O=C(O)/C=C/C(=O)Nc1ccc2c(c1)-c1ccccc1C2=O`, the growth inhibition in experiment [1] is 15.9%; in experiment [2] it was 14.4%; in experiment [3], 17.9%; in experiment [4], 5.25%; in experiment [5], 5.15%; in experiment [6], 16.6%.
`O=c1ccc2ccc(OP(=O)(O)O)cc2o1`: the growth inhibition is -12.4% in experiment [1]; -15.1% in experiment [2]; 11.4% in experiment [3]; 14.1% in experiment [4]; -34.7% in experiment [5]; 19.6% in experiment [6].
For the molecule `CC(C)(C)c1cc(C(=O)O)c2c(c1)C(=O)OC2(c1ccccc1)c1ccccc1C(=O)O` (stereo not given), the growth inhibition in experiment [1] is 29.1%; in experiment [2], 7.6%; in experiment [3], 5.6%; in experiment [4] it was 9.95%; in experiment [5], 8.75%; in experiment [6], 31.2%.
On to `C[N+](C)(C)CCOc1cccc(Br)c1`, for which the growth inhibition in experiment [1] is 9.8%; in experiment [2], 14.5%; in experiment [3], 21.6%; in experiment [4] it was 29.8%; in experiment [5], 11.7%; in experiment [6], 23.9%.
For the molecule `CCCCCCC(C)NCC(=O)Nc1ccccc1C` (stereo not given), the growth inhibition was -2.7% in experiment [1]; 14.2% in experiment [2]; 25.6% in experiment [3]; -44.7% in experiment [4]; 59.7% in experiment [5]; 30.6% in experiment [6].
For the molecule `Cc1ccc(S(=O)(=O)/C=C\S(=O)(=O)c2ccc(C)cc2)cc1`, the growth inhibition in experiment [1] is -7.35%; in experiment [2], -3.15%; in experiment [3] it was 5.15%; in experiment [4], -28.4%; in experiment [5], 3.15%; in experiment [6], 2.7%.
For `CCOc1ccccc1Br`, the growth inhibition in experiment [1] is -2.05%; in experiment [2], 8.65%; in experiment [3], -2.05%; in experiment [4], -9.8%; in experiment [5], 1%; in experiment [6], -38.2%.
For the molecule `c1ccc(CN2COc3c(ccc4c5c(ccc34)CN(Cc3ccccc3)CO5)C2)cc1`, the growth inhibition in experiment [1] is 5%; in experiment [2], -10.4%; in experiment [3], -37.5%; in experiment [4], -14.1%; in experiment [5] it was -19.9%; in experiment [6], -9.15%.
Regarding `CCN(CC)C(=O)C(C)n1cc(C)c(=O)[nH]c1=O` (stereo not given), the growth inhibition in experiment [1] was -32.2%; in experiment [2], -39.2%; in experiment [3], -19.9%; in experiment [4], 5.35%; in experiment [5], -2.55%; in experiment [6], -3.85%.
For the molecule `COc1cccc(C2=CCCCCC2)c1OC`, the growth inhibition in experiment [1] is 1.15%; in experiment [2], -12.8%; in experiment [3], -9.45%; in experiment [4] it was -23%; in experiment [5], -15.9%; in experiment [6], 4.3%.
Consider `O=[N+]([O-])c1ccc(Oc2c3ccccc3nc3ccccc23)cc1`, for which the growth inhibition in experiment [1] was 11.3%; in experiment [2], -3.7%; in experiment [3], 19.6%; in experiment [4] it was -1.8%; in experiment [5], -1.4%; in experiment [6] it was 14.4%.
With `COc1ccc(C2CC(=O)N(c3ncccc3C)C(=O)C2)cc1`, the growth inhibition in experiment [1] is -1%; in experiment [2] it was 6.9%; in experiment [3] it was -1.05%; in experiment [4], -21.1%; in experiment [5] it was -18.8%; in experiment [6], 3.65%.
As for `NC(CS(=O)Cc1ccccc1)C(=O)O` (stereo not given), the growth inhibition was 0.8% in experiment [1]; -1.1% in experiment [2]; -0.3% in experiment [3]; -29.6% in experiment [4]; -2.8% in experiment [5]; -6.85% in experiment [6].
As to `COc1ccc2[nH]c(=O)c(C(C)=O)c(O)c2c1`, the growth inhibition is 3% in experiment [1]; 6.95% in experiment [2]; 6.15% in experiment [3]; 1.6% in experiment [4]; 7.15% in experiment [5]; 7.85% in experiment [6].
For the molecule `C=CCOC(=O)CC(O)(CC(=O)OCC=C)C(=O)OCC=C`, the growth inhibition in experiment [1] is -3.4%; in experiment [2], -17.9%; in experiment [3] it was -11.8%; in experiment [4], -35.5%; in experiment [5], -6.4%; in experiment [6] it was -12.2%.
In the case of `COc1cc2c(c(OC)c1OC)-c1ccc(SCC3CCC4CC3C4(C)C)c(=O)cc1C(NC(C)=O)CC2` (stereo not given), the growth inhibition in experiment [1] was 97.5% (active); in experiment [2] it was 97.3% (active); in experiment [3] it was 98% (active); in experiment [4] it was 96.2% (active); in experiment [5] it was 95.9% (active); in experiment [6] it was 96.9% (active).
Take `COC1OC2COC(C)(c3ccccc3)OC2C(O)C1[NH-].COC1OC2COC(C)(c3ccccc3)OC2C(O)C1[NH-].[Cl][Pt+2][Cl]` (stereo not given): the growth inhibition in experiment [1] was -0.25%; in experiment [2] it was -2.7%; in experiment [3], -7.8%; in experiment [4], -25.3%; in experiment [5], -3.05%; in experiment [6] it was 35.4%.
Consider `CCC1CN2CCc3cc(OC)c(OC)cc3C2CC1C#N` (stereo not given), for which the growth inhibition in experiment [1] is 15.4%; in experiment [2] it was 9.2%; in experiment [3], 23.8%; in experiment [4] it was 21.1%; in experiment [5], 12.1%; in experiment [6], 23.1%.
Regarding `CCn1c2ccc(N=C=O)cc2c2c3[nH]c(=O)c4cccn4c3ccc21`, the growth inhibition in experiment [1] was -30.9%; in experiment [2], 10.2%; in experiment [3] it was -9.4%; in experiment [4] it was 0.55%; in experiment [5], -1.8%; in experiment [6], 1.25%.
Regarding `CCC(=O)N1C(=O)C(C)C23c4ccccc4C(=O)N2CCCN13` (stereo not given), the growth inhibition in experiment [1] was 4.35%; in experiment [2], -13.1%; in experiment [3] it was -1.8%; in experiment [4], 11.1%; in experiment [5], 1.8%; in experiment [6], 15.8%.

(Values after PubChem BioAssay (NCI).)
